Data taken from PubChem BioAssay (NCI).
Several values for one entry are separate records, joined by “and”; a condition that tells them apart may be missing. Identical values can stand only once. This is part of a sample that, as a whole, favours compounds with a hit. Of some 83,000 tested, about 20% had one in any assay.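 Results are percent growth after 48 hours of single-concentration exposure. 100 means growth as in untreated cells, lower positive values show inhibition; negative values down to -100 show cell death.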 Activity calls are given as the source filed them. How the source made its calls: active means growth percent below 10; inactive means the rest.

Assays:
Assay in all cases: NCI-60 one-dose screen, 48 h (100 = growth as untreated, 0 = no growth, -100 = all killed)
[1] = test system: EKVX NSCLC; conditions: 10 µM unless noted
[2] = test system: SN12C renal; conditions: 10 µM unless noted
[3] = test system: UO-31 renal; conditions: 10 µM unless noted
[4] = test system: TK-10 renal
[5] = test system: CAKI-1 renal; conditions: 10 µM unless noted
[6] = test system: A498 renal; conditions: 10 µM unless noted
[7] = test system: CCRF-CEM leukemia; conditions: 10 µM unless noted
[8] = test system: MOLT-4 leukemia; conditions: 10 µM unless noted
[9] = test system: RPMI-8226 leukemia; conditions: 10 µM unless noted
[10] = test system: OVCAR-8 ovarian; conditions: 10 µM unless noted
[11] = test system: SK-OV-3 ovarian; conditions: 10 µM unless noted
[12] = test system: IGROV1 ovarian; conditions: 10 µM unless noted
[13] = test system: OVCAR-3 ovarian; conditions: 10 µM unless noted
[14] = test system: HS 578T breast; conditions: 10 µM unless noted
[15] = test system: NCI/ADR-RES ovarian; conditions: 10 µM unless noted
[16] = test system: T-47D breast; conditions: 10 µM unless noted
[17] = test system: ACHN renal; conditions: 10 µM unless noted
[18] = test system: SR leukemia; conditions: 10 µM unless noted
[19] = test system: OVCAR-5 ovarian; conditions: 10 µM unless noted
[20] = test system: OVCAR-4 ovarian; conditions: 10 µM unless noted

Measured: growth

CCCc1cccc(CCC)c1O
inactive: [1] 98.9% | [2] 107% | [3] 98% | [4]; 10 µM unless noted 116% | [5] 93.8% | [6] 95.5% | [7] 111% | [8] 105% | [9] 111% | [10] 107% | [11] 110% | [12] 125% | [13] 117% | [14] 107% | [15] 103% | [16] 104%

c1ccc2c(c1)[nH]c1c2cc[n+]2cc3c(cc12)CCCC3
inactive: [2] 24.5% | [3] 82.1% | [4]; 10 µM 69.2% | [17] 66.2% | [6] 97.3% | [18] 10.6% | [9] 32.6% | [10] 10.7% | [19] 48.1% | [20] 38.9% | [11] 23.4% | [12] 66.4% | [13] 20.9% | [15] 97.7%
active: [4]; 100 µM -97.9% and -92.5% | [7] 1.33% | [8] 2.41% | [16] -13.8%

CCN(CC)CCCNCCCNc1cc(OC)cc2cccnc12
active: [20] -62.3%
inactive: [1] 80.7% | [3] 88.1% | [4]; 10 µM unless noted 112% | [17] 101% | [5] 97.6% | [6] 76.4% | [7] 88.9% | [8] 75.6% | [18] 79.5% | [9] 81.3% | [10] 88.8% | [19] 94.5% | [11] 111% | [12] 73.9% | [13] 32.8% | [14] 94.9% | [15] 93.2% | [16] 64.7%

C/C(=C\CCc1ccoc1)CC/C=C(\C)CCCN1CCC(CO)CC1
inactive: [2] 71.1% | [3] 75.1% | [4]; 10 µM unless noted 97.2% | [17] 59.4% | [5] 82.7% | [6] 45% | [7] 37.9% | [8] 24.6% | [10] 77.7% | [19] 76.4% | [20] 52.5% | [11] 65.1% | [12] 67.8% | [13] 82.4% | [14] 57.5% | [15] 73.4% | [16] 35.9%
active: [18] 2.6% | [9] 3.35%

O=C1OCCCCCCCCCC#Cc2ccccc21
inactive: [1] 115% | [2] 113% | [4]; 10 µM unless noted 122% | [17] 145% | [5] 97.1% | [6] 98.3% | [8] 85.7% | [18] 87.4% | [10] 105% | [19] 99% | [20] 91.3% | [11] 97.3% | [12] 72.1% | [13] 122% | [14] 108% | [15] 99.7% | [16] 80.1%

Cc1cc(=O)n2n1-c1ccc(Cl)cc1NC(=O)C2
inactive: [2] 99.1% | [3] 89.6% | [4]; 10 µM unless noted 117% | [17] 104% | [5] 88.4% | [6] 119% | [7] 82.6% | [8] 108% | [18] 110% | [9] 99.2% | [10] 97% | [19] 103% | [20] 98.8% | [11] 109% | [12] 112% | [13] 108% | [14] 117% | [15] 108% | [16] 118%

OC(c1cc(C(F)(F)F)nc2c(C(F)(F)F)cccc12)C1CCCCN1 (stereo not drawn)
inactive: [1] 76.4% | [3] 41.8% | [4]; 10 µM unless noted 11.9% | [5] 48.4% | [6] 53% | [7] 65.2% | [8] 19.7% | [9] 80% | [20] 56.7% | [11] 78.7% | [12] 44.7% | [14] 62.4% | [15] 50.5% | [16] 75.2%

COc1ccc(OC)c2c1[nH]c(=O)c1c3ccccc3cn21
inactive: [6] 51.1%
active: [1] -43.4% | [2] -92.9% | [3] -81.4% | [4]; 10 µM unless noted -83.4% | [7] -48.7% | [18] -6.08% | [9] -21.8% | [10] -80.7% | [19] -45.1% | [20] -29% | [11] -86% | [12] -60.7% | [15] -6.09% | [16] -48.3%

C/C(=C\CCc1ccsc1)CC/C=C(\C)CCCN1CCC(CO)CC1
inactive: [2] 51.5% | [3] 23.4% | [4]; 10 µM unless noted 22.6% | [17] 44% | [5] 45.3% | [6] 25.5% | [10] 62.8% | [19] 63.9% | [20] 40.8% | [11] 55.5% | [12] 56.1% | [13] 48.6% | [14] 28.3% | [15] 51% | [16] 27.1%
active: [7] 2.24% | [8] -22.2% | [18] -44.8% | [9] -31.1%

O=C1/C(=C/c2ccc([N+](=O)[O-])o2)Oc2ccc(Cl)cc21
inactive: [6] 108% | [19] 46.1% | [11] 85.6% | [14] 68.7% | [15] 56.1%
active: [2] -41.6% | [3] -86.1% | [4]; 10 µM unless noted -59.8% | [17] -61% | [5] 3.65% | [7] -23.4% | [8] -12.4% | [18] 5.52% | [9] -11.3% | [10] -14.9% | [20] -48% | [12] -53.6% | [13] -74.5% | [16] -28.9%

Nc1ccc(C2=NN(c3ccccc3)C(c3ccc(Cl)cc3)C2)cc1 (stereo not drawn)
active: [18] 2.52% | [9] -20.1%
inactive: [2] 76.9% | [3] 55.1% | [4]; 10 µM unless noted 74.2% | [17] 82.1% | [5] 80.9% | [6] 74.7% | [7] 64.2% | [8] 62.4% | [10] 81.8% | [19] 84.2% | [20] 96.7% | [11] 90.1% | [12] 94.5% | [13] 51.7% | [14] 102% | [15] 89.6% | [16] 63.8%

CN1CCN(CC(=O)Nc2nc3c(s2)Nc2cc(Cl)c(Cl)cc2NC3=O)CC1
inactive: [2] 109% | [3] 85.4% | [4]; 10 µM unless noted 95.8% | [17] 105% | [5] 102% | [6] 106% | [7] 99.8% | [8] 90.8% | [18] 98.8% | [9] 108% | [10] 99.3% | [19] 113% | [20] 116% | [11] 99% | [12] 110% | [13] 115% | [14] 107% | [15] 109% | [16] 98.1%

COc1ccc2nc3cc(Cl)ccc3c(N3CCN(c4ccnc(Nc5ccc(F)cc5)n4)CC3)c2c1
inactive: [2] 71.5% | [3] 56% | [4]; 10 µM unless noted 66.1% | [17] 62.5% | [5] 72% | [6] 51.1% | [7] 38.1% | [8] 20% | [18] 43.2% | [9] 63.4% | [10] 75.8% | [19] 95% | [20] 64.8% | [11] 111% | [12] 87.5% | [13] 82.4% | [14] 94.2% | [15] 71.3% | [16] 54.5%

Cn1cnc([N+](=O)[O-])c1S(=O)(=O)Oc1ccc(Cl)cc1
inactive: [1] 102% | [2] 94.5% | [4]; 10 µM unless noted 96.1% | [18] 25.3% | [10] 76.6% | [19] 102% | [20] 102% | [11] 104% | [12] 69.8% | [15] 95.8%
active: [3] -82% | [5] -65.1% | [7] -49.8% | [8] -0.321% | [13] -60.3% | [16] -31.1%

COc1ccc2c(c1)C(=O)/C(=C/c1ccc([N+](=O)[O-])s1)O2
inactive: [5] 29.7% | [6] 99.6% | [18] 11.4% | [19] 32.9% | [11] 74.6% | [15] 27.3%
active: [2] -8.43% | [3] -79.1% | [4]; 10 µM unless noted -15.3% | [17] -54% | [7] 0.726% | [8] 5.68% | [9] -12% | [10] -5.24% | [20] -45% | [12] -58.3% | [13] -35.7% | [14] -6.61% | [16] -49.1%

O=C1N(C2CCCCC2)C(=O)N1C1CCCCC1
inactive: [1] 51.3% | [2] 49.9% | [17] 11.4% | [5] 28.7% | [8] 15.7% | [18] 46.6% | [19] 28.9% | [11] 71.8% | [13] 59.7% | [15] 35.5% | [16] 43.7%
active: [4]; 10 µM unless noted 8.07% | [6] -11.9% | [7] 4.67% | [9] -16.7% | [14] -2.96%
